Shown are actives, neighbours in structure and some others; about 2.8% of the full set was active somewhere.
SENP7 inh: SENP7 protease inhibitors, primary screen, biochemical, luminescence, uHTS. Sentrin-specific protease 7 (Homo sapiens), Q9BQF6. recombinant SENP7, Z-RLRGG-aminoluciferin luminescence, 40 min. inhibition, % at 5 µM. actives 1.5% (n = 330,000). AID 434973, 2010;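 active = inhibition above about 50% at the single test dose, limit read from the data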;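 also: plate controls were DMSO with enzyme for no effect and no enzyme buffer wells for full effect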
SENP6 inh: SENP6 protease inhibitors, primary screen, biochemical, luminescence, uHTS. inhibition, % at 10 µM. Recombinant SENP6 catalytic domain, aminoluciferin luminescence. AID 2599, 2010. actives 1.8% (n = 330,000);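 active = inhibition above about 50% at the single tested dose, limit read from the data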;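 also: plate controls were DMSO wells with enzyme for no effect and DMSO wells lacking enzyme for full effect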
Target sequence (Q9GZR1 628-1112 limits assumed): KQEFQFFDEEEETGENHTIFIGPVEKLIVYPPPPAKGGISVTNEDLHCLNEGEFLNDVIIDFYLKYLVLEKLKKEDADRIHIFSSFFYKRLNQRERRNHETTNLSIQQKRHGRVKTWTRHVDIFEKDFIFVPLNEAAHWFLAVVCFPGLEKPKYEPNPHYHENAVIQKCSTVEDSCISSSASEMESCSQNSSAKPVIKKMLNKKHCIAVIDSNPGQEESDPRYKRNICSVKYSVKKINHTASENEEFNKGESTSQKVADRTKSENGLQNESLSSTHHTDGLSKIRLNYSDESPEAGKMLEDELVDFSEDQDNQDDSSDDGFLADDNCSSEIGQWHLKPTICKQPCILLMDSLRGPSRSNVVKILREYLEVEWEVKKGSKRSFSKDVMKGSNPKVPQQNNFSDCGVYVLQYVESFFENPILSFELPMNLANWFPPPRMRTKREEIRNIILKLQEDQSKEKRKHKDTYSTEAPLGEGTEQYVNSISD
Platelet DG rel: inhibitors of platelet dense granule secretion, primary screen, cell-based, MLPCN, human platelets; human platelet-rich plasma, SFLLRN dense granule ATP release, luminescence; inhibition, %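 (compounds screened at 7.5 µM in platelet-rich plasma)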; actives 0.22% (n = 300,000);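 active = mean replicate score, as percent of positive control, at or above 50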
SENP8 block-1: SENP8 protease inhibitors, primary screen, biochemical, luminescence; AID 2540, 2010; actives 1.2% (n = 330,000); purified SENP8, Z-RLRGG-aminoluciferin cleavage; Sentrin-specific protease 8 (Homo sapiens), Q96LD8; inhibition, % at 10 µM; in the data active = inhibition above about 50%
Target sequence (Q96LD8 whole entry, looked up): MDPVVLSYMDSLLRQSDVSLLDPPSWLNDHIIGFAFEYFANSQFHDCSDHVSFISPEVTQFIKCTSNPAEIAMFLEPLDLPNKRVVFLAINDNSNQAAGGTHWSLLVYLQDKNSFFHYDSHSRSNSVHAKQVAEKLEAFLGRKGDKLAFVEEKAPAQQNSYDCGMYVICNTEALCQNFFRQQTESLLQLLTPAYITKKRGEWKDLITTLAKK
HSP90 inh: HSP90 inhibitors, primary screen, cell lysate, luminescence; Heat shock protein HSP 90 (rabbit reticulocyte lysate; luciferase refolding); inhibition, % at 5.6 µM; Rabbit reticulocyte lysate, luciferase refolding luminescence, 3 h; actives 0.91% (n = 290,000); AID 1789, 2009;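 active = inhibition above the screen-wide mean plus 3 SD, computed separately per campaign, cut at about 16% in these data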;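 also: 0% = DMSO wells and 100% = 60 µM geldanamycin wells; inhibitors lower the luminescence because luciferase stays unfolded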
SENP8 block-2: human SENP8 protease inhibitors, primary screen, biochemical, fluorescence, Nedd8 protein substrate, uHTS | Sentrin-specific protease 8 (Homo sapiens), Q96LD8 | recombinant SENP8 | inhibition, % at 20 µM | actives 0.64% (n = 360,000) | AID 602440, 2012; in the data active = inhibition mostly above about 40%, no sharp cut-off; inactive = mostly below about 27%
SENP8 conf: SENP8 protease inhibitors, retest, confirmation, biochemical, luminescence, single concentration | shares compounds with SENP7 inh | inhibition, % at 12.5 µM | actives 40% (n = 6,200) | Recombinant SENP8, Z-RLRGG-aminoluciferin luminescence, 60 min | AID 488912, 2010;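 active = mean inhibition across replicates above about 50%, limit read from the data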
SENP6 conf: SENP6 protease inhibitors, confirmation, biochemical, luminescence, single concentration | recombinant SENP6, Z-RLRGG-aminoluciferin luminescence | actives 58% (n = 6,200) | shares compounds with SENP7 inh | inhibition, % at 12.5 µM
SENP7 conf: SENP7 protease inhibitors, retest, confirmation, biochemical, luminescence, single concentration. recombinant SENP7, Z-RLRGG-aminoluciferin luminescence, 40 min. shares compounds with SENP7 inh. inhibition, % at 12.5 µM. AID 488917, 2010. actives 69% (n = 6,200)
Casp3 SENP sel: caspase-3 protease inhibitors, confirmation, selectivity assay for SENP inhibitor project, biochemical, single concentration; shares compounds with SENP7 inh; purified caspase-3, Z-DEVD-aminoluciferin luminescence, 60 min; inhibition, % at 12.5 µM; actives 60% (n = 6,200); AID 488918, 2010;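 active = mean inhibition above about 50%, limit read from the data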;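 also: plate controls were enzyme with DMSO for no effect and wells without caspase-3 for full effect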
SENP luc ctr: interferes with luciferase luminescence in SENP counter-screen | Pre-incubated SENP8/Z-RLRGG-aminoluciferin, luciferase luminescence interference | shares compounds with SENP7 inh | actives 39% (n = 6,200) | inhibition, % at 12.5 µM;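 active = mean inhibition above about 50% when retested at one dose, limit read from the data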;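 also: plate controls were DMSO wells with completed reaction for no effect and substrate without enzyme for full effect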
Starred values were filed as active, the others as inactive; i = inactive; · = no result given.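 The calls were made as follows, unless noted: active = mean inhibition above about 50% in the one-dose retest (limit read from the data); inactive = the rest.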

SMILES	SENP7 inh	SENP6 inh	Platelet DG rel	SENP8 block-1	HSP90 inh	SENP8 block-2	SENP8 conf	SENP6 conf	SENP7 conf	Casp3 SENP sel	SENP luc ctr
CCCCCN(C(=O)CCC(=O)OCC(=O)c1c(C)cc(C)cc1C)c1c(N)n(CCCC)c(=O)[nH]c1=O	4.2	-5.6	-11.7	-8.8	·	11.1	·	·	·	·	·
O=C(COC(=O)COc1ccccc1)NCCC1=CCCCC1	-0.5	10.2	·	-4.9	·	2.1	·	·	·	·	·
O=C(NNc1nc2ccc(F)cc2s1)c1cccc(F)c1	8.2	49.3	2.1	22.0	0.1	0.3	·	·	·	·	·
Cc1ccc(OCC(=O)Nc2cccc(C)n2)c(C)c1	64.7*	74.2*	-0.3	44.6	2.9	0.5	30.3	66.8*	89.7*	68.8*	21.9
N#CC(Cc1ccc(OC(F)F)cc1)c1nc2ccccc2[nH]1 (stereo unspecified)	64.1*	92.7*	1.4	79.9*	5.8	-21.5	91.5*	90.8*	99.9*	88.0*	90.8*
O=C(c1[nH]c(C(F)(F)F)nc1-c1ccccc1)N1CCN(C(=O)C2CCCO2)CC1 (stereo unspecified)	·	·	·	·	·	15.9	·	·	·	·	·
C/C(=N\Nc1ccccc1C(=O)O)c1ccncc1	52.0*	71.7*	-29.6	52.4*	-4.5	4.8	64.6*	60.5*	87.9*	82.1*	68.5*
Cc1ccccc1-c1cc(-c2ccccc2O)n[nH]1	82.8*	83.5*	4.0	70.8*	-2.7	15.8	86.3*	84.7*	93.9*	42.1	61.5*
CC1=NN(C(N)=S)C(=O)C1N=Nc1cccc(C)c1 (stereo unspecified)	54.2*	1.4	13.2	60.5*	1.2	30.2	12.7	9.5	11.7	8.1	4.2
Nc1ccc(-c2nc3cc([N+](=O)[O-])ccc3o2)cc1	56.1*	63.2*	-2.6	38.1	5.7	-424.2	10.9	43.0	85.0*	53.7*	10.1
C#Cc1ccc2c(c1)COc1c3ccccc3nn1-2	71.5*	95.6*	10.4	93.0*	·	-1.9	76.2*	96.3*	101.2*	91.7*	51.9*
O=C1CCN2C=Nc3cccc4ccc1c2c34	39.4	69.4*	-0.9	59.3*	5.0	i	-25.0	17.0	6.1	-5.3	-5.2
CCn1c(=O)c(C(=O)NCc2ccccc2OC)c(O)c2ccccc21	5.3	-13.3	10.3	7.1	4.6	-14.5	·	·	·	·	·
COc1ccc(C#Cc2ccc3c(=O)c4ccccc4n(C)c3c2)cc1	-12.6	-7.8	2.5	-8.7	-2.6	·	·	·	·	·	·
COc1ccc(CSc2nnnn2-c2ccc(C(N)=O)cc2)cc1[N+](=O)[O-]	5.9	16.7	0.0	-2.7	4.8	9.2	·	·	·	·	·
N#Cc1ccc(C(=O)Nc2nc3ccccc3[nH]2)cc1	73.4*	69.0*	14.9	50.3*	8.7	-32.6	2.1	40.2	70.6*	68.5*	-1.2
O=C(NCc1ccco1)c1cc2ccc(O)cc2oc1=O	95.6*	98.2*	70.3*	94.6*	14.5	-406.5	99.2*	100.1*	103.4*	99.4*	99.0*
O=C1NC[C@H](Cc2ccc(O)cc2)N(C[C@@H]2CCCN2C[C@H](Cc2ccccc2)N2C[C@H](Cc3ccc(O)cc3)N(CC3CCCCCC3)C(=O)C2=O)C1=O	·	·	·	·	·	14.3	·	·	·	·	·
O=C(/C=C/Nc1ccc(F)c(F)c1)c1cccs1	82.9*	90.0*	3.3	85.5*	0.8	-212.4	67.7*	88.8*	98.6*	83.1*	38.3
O=C(O)c1ccccc1CSc1nc2ccccc2o1	61.7*	84.6*	2.6	56.7*	3.5	15.4	77.0*	74.8*	91.1*	90.1*	81.0*
O=C(CNCc1ccc(Cl)cc1)Nc1ccc(C(=O)N2CCCCCC2)cc1	-6.0	0.2	3.4	-10.7	-4.4	14.4	·	·	·	·	·
Nc1c(C(=O)NCc2ccccc2)c2nc3ccccc3nc2n1CCCN1CCOCC1	21.5	74.3*	1.4	62.9*	5.3	-410.5	-0.3	6.6	-2.3	-4.4	-5.2
O=C(Nc1ccc2c(c1)CCC2)c1cccs1	77.9*	36.0	6.5	62.0*	4.0	13.9	82.7*	87.2*	95.7*	82.8*	83.1*
O=S(=O)(NCCc1cn2ccccc2n1)c1ccc2c(c1)OCCO2	-0.1	-8.4	0.3	2.2	-2.8	-25.7	·	·	·	·	·
O=[N+]([O-])c1ccccc1N=Nc1ccc(O)cc1	1.6	33.0	-11.5	15.2	·	33.7	·	·	·	·	·
SMILES	SENP7 inh	SENP6 inh	Platelet DG rel	SENP8 block-1	HSP90 inh	SENP8 block-2	SENP8 conf	SENP6 conf	SENP7 conf	Casp3 SENP sel	SENP luc ctr
CC1=C(C)C(=O)N(c2ccccn2)C1=O	-9.1	-29.0	6.4	-14.7	2.7	10.2	·	·	·	·	·
O=C(C[C@H]1CC[C@H]2[C@@H](COC[C@@H](O)CN2Cc2cc(F)ccc2F)O1)NCc1ccc(Cl)cc1	·	·	·	·	·	25.1	·	·	·	·	·
Oc1ccc(N=Nc2ccc3ccccc3c2)cc1	100.7*	98.4*	54.1*	98.3*	-1.5	30.1	99.0*	99.6*	102.3*	97.5*	93.8*
O=C(CCCl)N1CCCC2(CCCCC2)C1	-0.5	-11.6	-0.4	4.7	3.3	2.5	·	·	·	·	·
O=C(CCn1cccn1)Nc1ccc2c(c1)OCO2	3.8	5.0	-6.8	4.3	1.1	5.3	·	·	·	·	·
O=C(COC(=O)c1cccs1)c1ccc2ccccc2c1	78.1*	41.2	4.8	62.7*	-0.5	0.0	-19.3	64.0*	89.3*	43.8	54.3*
Cc1ccc(NC(=O)c2cccs2)cc1	52.9*	39.7	6.1	22.6	-0.5	5.4	33.5	38.0	75.2*	65.2*	52.3*
O=C1/C(=C/c2cccs2)Sc2ccccc21	92.9*	86.2*	21.7	81.5*	-1.9	-213.1	3.0	40.9	58.0*	38.7	25.7
Cc1cc(-c2nc(-c3ccncc3)no2)ccc1[N+](=O)[O-]	60.7*	59.5*	5.6	54.5*	-0.8	12.9	8.7	8.6	16.2	11.7	11.3
CCn1ccnc1CN1CCC(n2nccc2NC(=O)c2ccccc2OC)CC1	6.7	0.7	-3.9	7.0	-5.0	27.4	·	·	·	·	·
CC(C)(C)NC(=S)N/N=C\c1ccc(-c2ccc([N+](=O)[O-])cc2)o1	-1.5	5.6	-6.8	-6.3	2.0	-7.0	·	·	·	·	·
CCC(=O)c1cn(/C(=C\C(=O)OC(C)(C)C)CCC(OC)OC)cc1CC	12.0	-5.8	-1.5	1.0	·	21.1	·	·	·	·	·
